Source: PubChem BioAssay (NCATS)
Inconclusive results are not listed. Calls of active or inactive are those of the source. Unless noted, calls follow the shape of the dose curve; as a rule, active = well fitted curve in the direction sought with a large enough effect; inconclusive = small, poorly fitted or top-dose-only effect, or another doubt; inactive = no such curve, though single readings can be large; an effect the other way counts as inactive or inconclusive.

Tests used:
[1] = target: Lysosomal acid glucosylceramidase (Homo sapiens) (UniProt P04062); assay: Glucocerebrosidase-p2 (AID 348; in the data active = potency below about 10 µM; also: potency is read from the fitted curve at half-maximal effect); settings: purified GBA, blue fluorogenic substrate, 40 min
Sequence of Lysosomal acid glucosylceramidase (Homo sapiens) (P04062 whole entry, looked up): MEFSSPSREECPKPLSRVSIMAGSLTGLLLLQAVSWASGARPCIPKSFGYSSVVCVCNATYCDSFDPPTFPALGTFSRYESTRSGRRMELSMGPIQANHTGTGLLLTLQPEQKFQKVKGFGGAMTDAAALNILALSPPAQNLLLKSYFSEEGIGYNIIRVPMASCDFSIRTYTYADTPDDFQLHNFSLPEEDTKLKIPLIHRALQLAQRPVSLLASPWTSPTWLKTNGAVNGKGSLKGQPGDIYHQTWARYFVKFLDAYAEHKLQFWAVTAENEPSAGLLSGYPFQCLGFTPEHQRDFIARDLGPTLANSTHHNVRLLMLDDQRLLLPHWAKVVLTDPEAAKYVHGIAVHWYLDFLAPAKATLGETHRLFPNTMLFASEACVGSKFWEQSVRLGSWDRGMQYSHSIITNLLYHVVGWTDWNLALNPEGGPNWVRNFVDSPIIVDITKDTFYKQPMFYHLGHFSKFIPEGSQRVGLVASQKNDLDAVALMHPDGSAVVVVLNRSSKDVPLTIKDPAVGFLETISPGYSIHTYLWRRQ
In short: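 Normal human glucocerebrosidase (0.2 nM) with blue fluorogenic substrate (80 uM final) in citrate/phosphate pH 5.9 with 10mM sodium taurocholate, 0.01% tween-20; 40 min RT, NaOH/glycine stop; fluorescence Ex 365/Em 440; AC50 from a titration from 0.6 nM upwards.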

[2] = AP1 Signaling Pathway (AID 357; active = well fitted curve in either direction with a large enough effect, not every such curve was filed as active;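 also: ME-180 reporter cells stimulated with EGF at its EC50 level; % is scaled to controls: 0 for no effect and ±100 for the full control effect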); settings: ME-180 AP-1-bla reporter, EGF-induced, beta-lactamase ratio, 5 h; at 7.69 µM (top of the series) unless noted
In short: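 Modulation of EGF-driven AP-1 transcription was assessed with a beta-lactamase reporter in ME-180 cells. Compound and EC50 EGF were co-incubated 5 hours at 37 °C before 2.5-hour CCF4 loading at room temperature and dual-emission reading.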

[3] = target: Cytochrome P450 1A2 (Homo sapiens) (UniProt P05177); assay: p450-cyp1a2 (AID 410; calls by dose curve; also: potency is read from the fitted curve at half-maximal effect)
Sequence of Cytochrome P450 1A2 (Homo sapiens) (P05177 whole entry, looked up): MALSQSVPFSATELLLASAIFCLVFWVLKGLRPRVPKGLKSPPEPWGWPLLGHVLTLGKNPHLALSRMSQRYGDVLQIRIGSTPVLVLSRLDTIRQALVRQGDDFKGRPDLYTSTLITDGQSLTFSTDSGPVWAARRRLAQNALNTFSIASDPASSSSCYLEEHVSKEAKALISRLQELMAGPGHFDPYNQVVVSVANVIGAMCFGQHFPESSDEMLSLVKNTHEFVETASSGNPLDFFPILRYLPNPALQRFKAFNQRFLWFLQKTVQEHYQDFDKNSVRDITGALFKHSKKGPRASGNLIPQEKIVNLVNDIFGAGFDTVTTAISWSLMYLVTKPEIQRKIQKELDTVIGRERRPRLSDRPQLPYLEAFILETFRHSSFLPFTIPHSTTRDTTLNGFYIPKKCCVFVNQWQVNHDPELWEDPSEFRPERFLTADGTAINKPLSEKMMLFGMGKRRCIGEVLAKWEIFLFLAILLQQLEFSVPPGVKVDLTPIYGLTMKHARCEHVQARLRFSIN
In short: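 20nM CYP1A2, 100uM Luciferin-ME (=Km), 100mM KPO4; cpd 10 min RT; +NADPH regen, 60 min RT; stop/detect 20 min; luminescence. Normalized to furafylline 57 uM = full inhibition.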

[4] = NFAT Signaling Pathway (AID 444; active = well fitted curve in either direction with a large enough effect, not every such curve was filed as active;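 also: carbachol stimulus at about its EC50 of 1 µM final; % is scaled to controls: 0 for no effect and ±100 for the full control effect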); settings: Jurkat NFAT-bla M1, carbachol, beta-lactamase ratio, 5 h; at 7.69 µM (top of the series) unless noted
In short: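 Read-out: CCF4 FRET ratio (460 nm/530 nm) after 1 h RT dye loading, used for %activity and AC50 from titration series. Cells: Jurkat NFAT-β-lactamase/M1 line, treated with compound plus 1 uM carbachol for 5 h, 37 °C.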

[5] = Stat Signaling Pathway (AID 446; active = well fitted curve in either direction with a large enough effect, not every such curve was filed as active;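 also: ME-180 cervical cancer cells given 40 pM IL-6 alongside compound; SIE-controlled beta-lactamase reporter measured as 460/530 nm FRET emission ratio; % is scaled to controls: 0 for no effect and ±100 for the full control effect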); settings: ME-180 (cervical carcinoma) SIE beta-lactamase reporter, IL-6 stimulated, 5 h; at 7.69 µM (top of the series) unless noted
In short: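 Normalization used AC90 stimulation (300 pM IL-6) and AC90 inhibition (125 nM pan-JAK inhibitor at 40 pM IL-6). The underlying signal is SIE-driven beta-lactamase in ME-180 cells after 5 h IL-6 exposure with compound.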

[6] = target: Glucocorticoid receptor (Homo sapiens) (UniProt P04150); assay: GR-GFP Redistribution (AID 450;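 active = compounds whose dose series gives a full or clear partial fitted curve of increased nuclear translocation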; also: potency is read from the fitted curve at half-maximal effect); settings: U2OS GR-GFP nuclear translocation, laser cytometry, 2 h
Sequence of Glucocorticoid receptor (Homo sapiens) (P04150 whole entry, looked up, the tested form may be a part): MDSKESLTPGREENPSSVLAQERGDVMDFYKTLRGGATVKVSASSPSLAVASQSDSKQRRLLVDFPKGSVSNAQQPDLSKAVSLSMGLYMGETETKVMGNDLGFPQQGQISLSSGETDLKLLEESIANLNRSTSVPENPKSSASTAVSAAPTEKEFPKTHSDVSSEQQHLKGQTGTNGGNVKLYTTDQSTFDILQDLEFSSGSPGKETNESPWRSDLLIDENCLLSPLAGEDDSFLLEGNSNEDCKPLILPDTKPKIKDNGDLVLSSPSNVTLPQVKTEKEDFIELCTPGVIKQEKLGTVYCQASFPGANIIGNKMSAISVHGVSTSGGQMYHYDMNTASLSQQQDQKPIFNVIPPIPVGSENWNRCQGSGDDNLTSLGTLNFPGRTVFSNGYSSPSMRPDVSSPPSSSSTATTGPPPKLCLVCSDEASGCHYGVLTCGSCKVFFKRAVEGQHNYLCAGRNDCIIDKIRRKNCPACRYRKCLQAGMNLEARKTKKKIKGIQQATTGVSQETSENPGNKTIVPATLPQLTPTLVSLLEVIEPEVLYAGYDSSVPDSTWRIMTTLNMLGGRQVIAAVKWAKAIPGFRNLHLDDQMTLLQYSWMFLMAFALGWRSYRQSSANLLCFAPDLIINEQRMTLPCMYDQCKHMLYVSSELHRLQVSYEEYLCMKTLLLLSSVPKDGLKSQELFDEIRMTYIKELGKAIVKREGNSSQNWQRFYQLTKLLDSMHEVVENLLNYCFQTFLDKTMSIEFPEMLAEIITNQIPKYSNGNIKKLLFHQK

[7] = target: Glucocorticoid receptor (Homo sapiens) (UniProt P04150); assay: GR-EFC Redistribution (AID 451; calls by dose curve; also: potency is read from the fitted curve at half-maximal effect); settings: CHO-K1 GR-EFC translocation, beta-gal luminescence, 2 h
In short: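 Translocation of GR-ED fusion to nuclear EA restores b-gal, read by luminescence after 1 h room-temperature detection. Engineered CHO-K1 biosensor cells, 1,000/well, exposed 2 h at 37 C to titrations up to 46 uM final.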

[8] = target: Mitogen-activated protein kinase 10 (Mus musculus) (UniProt Q61831); assay: JNK3 AlphaScreen Assay (AID 530; active = well fitted curve in either direction with a large enough effect, not every such curve was filed as active;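 also: kinase came from lysate of stimulated human HepG2 cells; signal reports phosphorylation of biotinylated GST-cJun 1-79 at Ser73 with 10 µM ATP; % is scaled to controls: 0 for no effect and ±100 for the full control effect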)
In short: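 Kinase buffer: 20 mM Tris-HCl pH 7.6, 10 mM MgCl2, 1 mM DTT, 0.1 mM Na3VO4, 0.01% Tween-20; ATP 10 uM. Substrate biotin-GST-cJun(1-79), enzyme from activated HepG2 lysates. Detection by Ser73 phospho-antibody AlphaScreen.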

[9] = target: 3',5'-cyclic-AMP phosphodiesterase 4B (Homo sapiens) (UniProt Q07343); assay: qHTS Assay for Inhibitors of PDE-IV (AID 607; active = well fitted activation curve with a large enough effect in the main read-out, with a control signal flat, not every such curve was filed as active; also: % of control where 0% means no effect)
Sequence of 3',5'-cyclic-AMP phosphodiesterase 4B (Homo sapiens) (Q07343 whole entry, looked up): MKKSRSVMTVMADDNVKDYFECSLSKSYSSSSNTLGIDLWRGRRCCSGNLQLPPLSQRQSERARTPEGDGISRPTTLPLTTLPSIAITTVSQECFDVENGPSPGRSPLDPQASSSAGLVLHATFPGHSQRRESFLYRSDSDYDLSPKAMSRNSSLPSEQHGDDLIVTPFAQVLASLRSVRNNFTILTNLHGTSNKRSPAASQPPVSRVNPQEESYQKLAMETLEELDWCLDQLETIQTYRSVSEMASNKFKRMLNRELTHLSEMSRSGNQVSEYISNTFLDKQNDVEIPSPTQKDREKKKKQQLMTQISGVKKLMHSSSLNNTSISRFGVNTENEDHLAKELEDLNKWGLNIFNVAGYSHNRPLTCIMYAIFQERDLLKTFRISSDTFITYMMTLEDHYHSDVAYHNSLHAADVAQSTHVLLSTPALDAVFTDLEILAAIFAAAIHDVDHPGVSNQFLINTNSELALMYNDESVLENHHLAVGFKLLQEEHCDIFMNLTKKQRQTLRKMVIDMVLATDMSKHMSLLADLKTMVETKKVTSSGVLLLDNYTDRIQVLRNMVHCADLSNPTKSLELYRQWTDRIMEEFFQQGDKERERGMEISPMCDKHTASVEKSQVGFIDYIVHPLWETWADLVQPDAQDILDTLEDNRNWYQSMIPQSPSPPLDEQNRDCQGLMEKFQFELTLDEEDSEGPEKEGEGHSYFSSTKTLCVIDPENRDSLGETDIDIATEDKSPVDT
In short: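 HEK293 ACTOne cells with CNG channel (1000/well), endogenous PDE4; membrane potential dye, compounds up to 22.9 uM final. Fluorescence Ex 535/Em 590; RO 20-1724 (100 uM final) as reference.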

[10] = target: Cytochrome P450 3A4 (Homo sapiens) (UniProt P08684); assay: qHTS Assay for Inhibitors and Substrates of Cytochrome P450 3A4 (AID 884); also: potency is read from the fitted curve at half-maximal effect; nearly all actives have a fitted effect of over 50% in size
Sequence of Cytochrome P450 3A4 (Homo sapiens) (P08684 whole entry, looked up): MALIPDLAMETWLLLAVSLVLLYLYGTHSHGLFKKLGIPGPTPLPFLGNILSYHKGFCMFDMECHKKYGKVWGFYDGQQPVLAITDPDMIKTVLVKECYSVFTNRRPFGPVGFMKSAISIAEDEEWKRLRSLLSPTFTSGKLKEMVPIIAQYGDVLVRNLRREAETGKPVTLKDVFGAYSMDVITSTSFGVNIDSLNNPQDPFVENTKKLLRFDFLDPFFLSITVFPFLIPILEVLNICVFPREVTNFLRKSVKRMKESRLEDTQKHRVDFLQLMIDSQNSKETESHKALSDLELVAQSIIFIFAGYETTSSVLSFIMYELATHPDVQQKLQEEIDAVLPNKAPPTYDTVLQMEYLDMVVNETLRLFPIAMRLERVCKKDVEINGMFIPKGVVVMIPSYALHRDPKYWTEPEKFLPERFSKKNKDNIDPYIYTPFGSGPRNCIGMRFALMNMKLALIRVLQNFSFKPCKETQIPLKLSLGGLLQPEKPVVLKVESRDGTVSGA
In short: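 Luminescent readout of luciferin produced by CYP3A4 (20 nM) dealkylation of Luciferin-PPXE, 25 uM (its KM). NADPH-driven reaction ran 60 min at RT after 10 min compound preincubation; data scaled to 57 uM ketoconazole as 100% inhibition.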

[11] = target: Cytochrome P450 3A4 (Homo sapiens) (UniProt P08684); assay: qHTS Assay for Activators of Cytochrome P450 3A4 (AID 885); also: nearly all actives have a fitted effect of over 65% in size
In short: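 Human CYP3A4 dealkylates Luciferin-PPXE to luciferin, which luciferase detection converts to light. Substrate was at its KM (25uM), buffer 200mM KPO4, reaction 60 min at RT.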

[12] = qHTS Assay for Lipid Storage Modulators (AID 1519; calls by dose curve); settings: Drosophila S3 cells, BODIPY lipid droplet/cell ratio, laser cytometry, cells loaded with oleic acid; for activity change, negative = inhibition: at 57.5 µM (top of the series)
In short: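 Cells seeded at 5,000 per well were treated with compounds over a concentration series and loaded with oleic acid (400 uM, as added). Lipid droplet fluorescence (488 nm excitation, 500-530 nm channel) was read by laser-scanning cytometry and normalized to 20 uM Triacsin C.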

[13] = target: Dual specificity protein kinase CLK4 (Homo sapiens) (UniProt Q9HAZ1); assay: qHTS Assay for Inhibitors of CDC-like Kinase 4 (Kinase-Glo Assay) (AID 1770); also: nearly all actives have a fitted effect of over 65% in size; also: potency is read from the fitted curve at half-maximal effect
Sequence of Dual specificity protein kinase CLK4 (Homo sapiens) (Q9HAZ1 whole entry, looked up): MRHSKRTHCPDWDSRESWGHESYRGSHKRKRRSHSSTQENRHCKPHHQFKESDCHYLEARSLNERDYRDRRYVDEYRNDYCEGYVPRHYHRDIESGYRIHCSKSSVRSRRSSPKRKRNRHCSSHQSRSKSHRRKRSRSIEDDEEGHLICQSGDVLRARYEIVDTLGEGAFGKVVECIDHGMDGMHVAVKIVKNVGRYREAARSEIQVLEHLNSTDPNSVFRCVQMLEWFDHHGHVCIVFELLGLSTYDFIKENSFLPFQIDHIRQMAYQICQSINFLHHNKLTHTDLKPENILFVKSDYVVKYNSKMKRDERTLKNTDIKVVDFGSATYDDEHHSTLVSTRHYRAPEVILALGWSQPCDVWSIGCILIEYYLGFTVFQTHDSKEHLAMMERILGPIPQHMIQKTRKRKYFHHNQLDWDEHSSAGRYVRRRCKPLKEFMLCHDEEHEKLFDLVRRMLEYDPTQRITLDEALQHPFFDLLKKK
In short: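 Recombinant human Clk4 (25 nM) phosphorylated RS repeat peptide (100 uM) with 1 uM ATP in Tris pH 7.5/MgCl2/EGTA/DTT/Triton buffer for 4.5 h at room temperature. Residual ATP was quantified by Kinase-Glo luciferase luminescence.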

[14] = target: Dual specificity protein kinase CLK4 (Homo sapiens) (UniProt Q9HAZ1); assay: qHTS Assay for Inhibitors of CDC-like Kinase 4 (ADP-Glo Assay) (AID 1771); also: nearly all actives have a fitted effect of over 70% in size; also: potency is read from the fitted curve at half-maximal effect
In short: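 25 nM Clk4, 100 uM RS peptide, 1 uM ATP (final); 2 mM MgCl2, 0.5 mM EGTA, 2.5 mM DTT, 0.01% Triton X-100; 1 hr RT. ADP-Glo readout: ATP depletion 45 min, conversion/luciferase 30 min, luminescence.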

[15] = target: Ubiquitin carboxyl-terminal hydrolase 1 (Homo sapiens) (UniProt O94782); assay: Inhibitors of USP1/UAF1: Pilot qHTS (AID 504865);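 also: rhodamine fluorescence freed from ubiquitin-rhodamine substrate followed over time; top concentration of the series differs between compounds; % is scaled to controls: 0 for no effect and ±100 for the full control effect; nearly all actives have a fitted effect of over 35% in size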
Sequence of Ubiquitin carboxyl-terminal hydrolase 1 (Homo sapiens) (O94782 whole entry, looked up): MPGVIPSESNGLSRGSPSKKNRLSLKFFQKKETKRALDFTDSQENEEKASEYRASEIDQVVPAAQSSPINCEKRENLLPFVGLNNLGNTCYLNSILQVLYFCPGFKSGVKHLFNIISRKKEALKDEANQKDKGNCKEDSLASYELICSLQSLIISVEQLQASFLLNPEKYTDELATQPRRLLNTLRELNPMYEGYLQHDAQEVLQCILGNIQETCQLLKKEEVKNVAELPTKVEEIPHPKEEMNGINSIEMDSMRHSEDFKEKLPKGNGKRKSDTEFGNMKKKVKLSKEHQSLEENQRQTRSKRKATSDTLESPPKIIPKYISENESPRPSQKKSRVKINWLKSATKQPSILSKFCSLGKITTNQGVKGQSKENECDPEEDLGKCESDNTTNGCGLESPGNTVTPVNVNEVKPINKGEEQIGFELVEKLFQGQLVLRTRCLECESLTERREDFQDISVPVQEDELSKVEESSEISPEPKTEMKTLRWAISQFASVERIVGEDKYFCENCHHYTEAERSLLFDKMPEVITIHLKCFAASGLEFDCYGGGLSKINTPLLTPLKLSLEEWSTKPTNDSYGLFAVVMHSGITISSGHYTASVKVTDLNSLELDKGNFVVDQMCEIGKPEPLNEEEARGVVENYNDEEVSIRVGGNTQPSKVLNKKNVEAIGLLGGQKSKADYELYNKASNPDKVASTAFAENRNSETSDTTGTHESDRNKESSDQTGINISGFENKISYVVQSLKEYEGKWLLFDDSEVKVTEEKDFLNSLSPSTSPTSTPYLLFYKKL
In short: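 USP1/UAF1 complex (1nM) preincubated with compound 15 min at room temperature, then Ub-Rho substrate (150nM final) added. Fluorescence read kinetically at 480/540 nm, 6 reads every 60 seconds. Buffer: 50mM HEPES pH 7.8, 0.5mM EDTA, 0.1 mg/ml BSA, 1mM TCEP, 0.01% Tween-20.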

[16] = Primary qHTS for small molecule stabilizers of the endoplasmic reticulum resident proteome: Secreted ER Calcium Modulated Protein (SERCaMP) assay (AID 1508630); also: % is scaled to controls: 0 for no effect and ±100 for the full control effect
In short: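 The SH-SY5Y reporter protocol was run at 3 concentrations up to 38.3 uM (primary) or 11 concentrations (follow-up): 16 h compound, 100 nM thapsigargin for 4 h, then extracellular luciferase luminescence.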

[17] = target: Dual specificity protein kinase CLK4 (Homo sapiens) (UniProt Q9HAZ1); assay: qHTS Assay for Inhibitors of CDC-like Kinase 4 (ADP-FP Assay) (AID 1795); also: nearly all actives have a fitted effect of over 60% in size; also: potency is read from the fitted curve at half-maximal effect
In short: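 Recombinant human Clk4 (6.25 nM) phosphorylated RS repeat peptide (100 uM) with 1 uM ATP in Tris pH 7.5/MgCl2/EGTA/DTT/Triton buffer for one hour. ADP was quantified by Transcreener competitive fluorescence polarization against an ADP calibration curve.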

[18] = measured here: cell count channel max response
[19] = measured here: lipid channel max response

For `CNc1ncnc2ccc(-c3ccccc3CN(C)C)cc12`, the Potency [1] was > 11.4 µM (inactive), the activity change, negative = inhibition [2] was -22.5% (inactive) and the Potency [3] was 3.16 µM (active). For the same compound, the activity change, negative = inhibition [4] was -2.46% (inactive), the activity, negative = inhibition [5] was -1.81% (inactive) and the Potency [6] was > 46 µM (inactive). The Potency [7] was > 46 µM (inactive), the outcome [8] was “inactive” and the Potency [9] was “inactive”. The Potency [10] was 7.94 µM (active), the Potency [11] was “inactive” and the activity change, negative = inhibition [12] was 4.45% (inactive). The max response [12, 18] was 6.85%, the max response [12, 19] was 10.7% and the Potency [13] was 25.1 µM (active). The Potency [14] was 12.6 µM (active), the Potency [15] was “inactive” and the Potency [16] was “inactive”.

With `CC(=O)NCCNc1ncnc2ccc(-c3ccoc3)cc12` the activity change, negative = inhibition [2] was -5.21% (inactive), the Potency [3] was 12.6 µM (active) and the activity change, negative = inhibition [4] was 17.6% (inactive). The activity, negative = inhibition [5] was 3.17% (inactive), the Potency [6] was > 46 µM (inactive) and the Potency [7] was > 46 µM (inactive). The outcome [8] was “inactive”, the Potency [9] was “inactive” and the activity change, negative = inhibition [12] was 1.77% (inactive). For the same compound, the max response [12, 18] was -0.704%, the max response [12, 19] was -3.36% and the Potency [13] was 0.891 µM (active). For the same compound, the Potency [14] was 1 µM (active), the Potency [17] was 0.355 µM (active) and the Potency [15] was “inactive”. The Potency [16] was “inactive”.

In the case of `CN(C)c1ccc(-c2ccc3ncnc(N(C)C)c3c2)cc1`, the Potency [1] is reported as > 11.4 µM (inactive), the activity change, negative = inhibition [2] is reported as -10.3% (inactive) and the Potency [3] is reported as 0.158 µM (active). For the same compound, the activity change, negative = inhibition [4] was -14.1% (inactive), the activity, negative = inhibition [5] was -0.741% (inactive) and the Potency [6] was > 46 µM (inactive). The Potency [7] was > 46 µM (inactive), the outcome [8] was “inactive” and the Potency [9] was “inactive”. The Potency [10] was 6.31 µM (active), the Potency [11] was “inactive” and the activity change, negative = inhibition [12] was 1.7% (inactive). The max response [12, 18] was 9.5%, the max response [12, 19] was 8.94% and the Potency [13] was 3.55 µM (active). For the same compound, the Potency [14] was 8.91 µM (active), the Potency [15] was “inactive” and the Potency [16] was “inactive”.

With `O=c1c(-c2ccc(F)cc2)nc2cnc(Oc3cccc(Cl)c3)nc2n1C1CC1` the activity change, negative = inhibition [2] was 25.5% (inactive), the Potency [3] was 0.316 µM (active) and the activity change, negative = inhibition [4] was 16.4% (inactive). For the same compound, the activity, negative = inhibition [5] was -8.35% (inactive), the Potency [6] was > 9.22 µM (inactive) and the Potency [7] was > 46 µM (inactive). For the same compound, the outcome [8] was “inactive”, the Potency [9] was “inactive” and the activity change, negative = inhibition [12] was 0.37% (inactive). For the same compound, the max response [12, 18] was -8.94%, the max response [12, 19] was -12.9% and the Potency [13] was “inactive”. The Potency [14] was “inactive”, the Potency [17] was “inactive” and the Potency [15] was “inactive”. The Potency [16] was “inactive”.

For `COc1ccc(-c2nc3cnc(Nc4cccc(OC)c4)nc3n(C[C@H]3CCCO3)c2=O)cc1`, the activity change, negative = inhibition [2] was -24.6% (inactive), the activity change, negative = inhibition [4] was -19.9% (inactive) and the activity, negative = inhibition [5] was 16.7% (inactive). The Potency [6] was > 9.22 µM (inactive), the Potency [7] was > 46 µM (inactive) and the outcome [8] was “inactive”. The Potency [9] was “inactive”, the Potency [11] was “inactive” and the activity change, negative = inhibition [12] was -4.84% (inactive). For the same compound, the max response [12, 18] was -7.08%, the max response [12, 19] was -12.2% and the Potency [13] was “inactive”. For the same compound, the Potency [14] was “inactive”, the Potency [17] was “inactive” and the Potency [15] was “inactive”. For the same compound, the Potency [16] was “inactive”.
